L3MBTL1 block = L3MBTL1 (human) inhibition. 230,000 tested, 0.66% active. Potency, µM (highest dose often 57.1 µM), for inactives: at the top dose activity, negative = inhibition, most hits filed as inhibitors. AlphaScreen L3MBTL1–H3K9me1 peptide binding. Q9Y468; further: on the % scale 0 is the no-effect control and ±100 the full control effect; nearly all actives have a fitted effect of over 60% in size
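AlphaScreen assay: L3MBTL1 (50 nM final) was preincubated 30 min at room temperature with biotinylated H3(1-15)K9me1 peptide (75 nM final), then 30 min with library compounds; streptavidin donor and nickel chelate acceptor beads (10 ug/mL final) added, 30 min dark.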
JMJD2A Tudor inh = inhibitors of human JMJD2A Tudor domain. AID 504339. 390,000 tested, 4.4% active. AlphaScreen JMJD2A-Tudor / H3K4me3 peptide binding. O75164. Potency, µM (doses to about 114 µM), for the others: at the top dose activity change, negative = inhibition, actives largely listed as inhibitors; further: on the % scale 0 is the no-effect control and ±100 the full control effect; nearly all actives have a fitted effect of over 50% in size
G9a inh = G9a (human) methyltransferase inhibition; Q96KQ7; G9a H3K9 monomethylation, AlphaScreen, 2 h; Potency, µM (highest dose often 102 µM), for inactives: top-dose activity, negative = inhibition, usual class: inhibitors; 350,000 tested, 8.8% active; further: on the % scale 0 is the no-effect control and ±100 the full control effect; nearly all actives have a fitted effect of over 75% in size
Target sequence (Q96KQ7 913-1193 limits assumed): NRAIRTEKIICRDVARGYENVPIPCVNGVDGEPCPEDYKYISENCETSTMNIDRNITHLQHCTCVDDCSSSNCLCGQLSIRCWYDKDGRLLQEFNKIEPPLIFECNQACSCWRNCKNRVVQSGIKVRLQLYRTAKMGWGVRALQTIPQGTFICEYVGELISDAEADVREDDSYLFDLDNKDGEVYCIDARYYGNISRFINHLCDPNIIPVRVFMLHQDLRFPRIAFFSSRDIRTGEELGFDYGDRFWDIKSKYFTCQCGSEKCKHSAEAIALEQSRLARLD
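AlphaScreen detection with an anti-monomethyl H3K9 antibody quantified product after a 2 h room-temperature reaction containing 500 nM biotinylated H3K9 peptide, 20 µM SAM and 20 nM enzyme, which had been preincubated 15 min with compound.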
HP1b chromo inh = HP1-beta chromodomain-methylated histone interaction inhibition. P83916. AlphaScreen HP1-beta / biotin-H3K9me3 peptide binding. Potency, µM (highest dose often 114 µM), inactives show at the top dose activity change, negative = inhibition, most hits filed as inhibitors. 390,000 tested, 0.56% active. AID 540317; further: nearly all actives have a fitted effect of over 70% in size
Target sequence (P83916 whole entry, looked up): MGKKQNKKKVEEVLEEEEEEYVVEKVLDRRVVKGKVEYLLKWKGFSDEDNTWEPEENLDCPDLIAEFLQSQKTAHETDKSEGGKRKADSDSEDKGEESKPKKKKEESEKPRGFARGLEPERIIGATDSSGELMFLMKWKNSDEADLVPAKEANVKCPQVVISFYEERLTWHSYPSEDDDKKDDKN
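AlphaScreen: HP1-beta (50 nM) preformed 30 min with biotin-H3(1-18)K9me3 peptide (50 nM) in PBS pH 7.4, 0.01% Tween-20. Compound added for 30 min at RT, then streptavidin donor/nickel chelate acceptor beads (10 ug/mL) for 30 min.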
BAZ2B block = blocks human BAZ2B | Q9UIF8 | AlphaScreen BAZ2B-H3K14Ac peptide displacement | Potency, µM (doses to about 114 µM), without a hit: top-dose activity change, negative = inhibition, usual class: inhibitors | 360,000 tested, 4.4% active; further: on the % scale 0 is the no-effect control and ±100 the full control effect; nearly all actives have a fitted effect of over 60% in size
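Multi-concentration screen (max 110 uM) measuring displacement of acetylated histone H3 peptide from BAZ2B by AlphaScreen, using 50 nM protein, 50 nM peptide and 10 ug/mL streptavidin donor plus Ni-chelate acceptor beads.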
The depositor's hits bear a star; ? = inconclusive; nt = no result shown; [ ] = remark or other dose. Only some compounds are listed: those with a hit (about 11% of all), similar ones and a draw of the others. The call rests on the fitted dose curve; in most records, active means well fitted inhibition curve with a large enough effect; inconclusive means small, poorly fitted or top-dose-only effect; inactive means no such curve, though single readings can be large or run the other way. Potency means the concentration at half of the fitted maximal effect.

SMILES	L3MBTL1 block	JMJD2A Tudor inh	G9a inh	HP1b chromo inh	BAZ2B block
CCOc1ccccc1NC(=O)C1CCN(S(=O)(=O)c2ccc(OC)c(OC)c2)CC1	-10%	-20%	40µM*	25%	-3%
O=C(Cc1ccccc1)NC1CCN(Cc2ccccc2)CC1	7%	-9%	?	46%	-15%
COc1ccc(-c2n[nH]c(=S)n2C2CCCCC2)cc1	2%	7.1µM*	2.5µM*	17%	-7%
O=C(O)C(Cc1ccccc1)N1C(=O)/C(=C/c2cccnc2)SC1=S (stereo unspecified)	8%	16µM*	nt	-21%	-32%
COc1ccc(-c2noc(CSCC(=O)Nc3cc(OC)c(OC)c(OC)c3)n2)cc1OC	nt	-5%	2%[59 µM]	6%	2%
CCOC(=O)c1c(C)[nH]c(C)c1S(=O)(=O)N1CCC(C(=O)NCc2ccc(C)cc2)CC1	nt	-17%	-8%[59 µM]	4%	-14%
OC(COC(c1ccc(F)cc1)c1ccc(F)cc1)CN1CCCC(C(F)(F)F)C1 (stereo unspecified)	nt	3.5µM*	11µM*	?	50µM*
CCOc1ccc(NC(=O)Cn2c(=O)cc(C)c3c(C)nn(-c4cccc(Cl)c4C)c32)cc1	nt	-33%	7%[59 µM]	59%	2%
O=C(O)c1cccc(NC(=S)NC(=O)c2ccc(-c3ccccc3)cc2)c1	-10%	-3%	35µM*	16%	-36%
CCC(C(=O)NC1CCC(C)CC1)n1nc(C)c2sc3ccccc3c2c1=O (stereo unspecified)	nt	6%	-27%[59 µM]	30%	0%
O=c1[nH]cnc2nc[nH]c12	nt	nt	-5%[12.7 µM]	nt	nt
CC(C)CNC(=O)C1CCN(CC2CCCCC2)CC1	-1%	79µM*	nt	-29%	-4%[57.1 µM]
C=CCNc1nc(C)c(C(C)=O)cc1C#N	nt	1%	11%	47%	50µM*
Cc1cccc(OCC(O)CN2CCN(c3ccccn3)CC2)c1C (stereo unspecified)	nt	79µM*	45µM*	2%	-21%[57.1 µM]
Cc1ccnc(SCC(=O)c2cc3ccccc3o2)n1	7%	-5%	45µM*	25%	-11%
Cc1cc2ccccn2c1C(=O)c1nc(N2CCOCC2)ncc1Cl	-16%	?	71µM*	-21%	?
O=c1[nH]n2c(=O)c3c([nH]c2c1N=Nc1cccc(C(F)(F)F)c1)CCCC3	-2%	?	-16%[59 µM]	-37%	-36%
Cc1nn(-c2ccccc2)c(N)c1Sc1ccccc1[N+](=O)[O-]	-3%	?	19%[59 µM]	-21%	?
Cc1ccc(C2CC2c2n[nH]c(=S)n2-c2cccc(Cl)c2)cc1 (stereo unspecified)	-6%	?	10µM*	-9%	-39%
Cc1ccc(-c2cc(C(=O)Nc3cccc(S(=O)(=O)N(C)C)c3)c3ccccc3n2)o1	nt	?	8.9µM*	0%	3%
CC(C)NC(=O)CCCc1ccccc1	3%	-2%	-3%	20%	7%
O=C(CN1CCc2ccccc21)NCc1ccc2c(c1)OCO2	-6%	-32%	22%[59 µM]	12%	-31%
CCOC(=O)Cc1cc(=O)n2[nH]c(-c3ccc(Cl)cc3)cc2n1	nt	-8%	5%	31%	-4%
Cn1cc(/C=N/NC(=O)c2cc3cc(Br)ccc3o2)c2ccccc21	nt	-9%	50µM*	36%	3%
Fc1ccc(CSc2nc3ncccc3[nH]2)cc1	-3%	-4%	50µM*	-12%	-4%
COC(=O)c1ccccc1NC(=O)c1cc(C)nc2c1c(C)nn2-c1ccc(C)cc1	nt	4%	3%[59 µM]	42%	12%[57.1 µM]
N#CCCN(Cc1ccccc1)C(=O)c1nccnc1C(=O)O	nt	?	35µM*	50%	?
Cc1c2cnn(CC(=O)N3CCOCC3)c(=O)c2c(C)n1Cc1ccccc1F	8%	-15%	16%	14%	-8%
Cc1nc(-c2ccc(Cl)cc2)sc1CCNC(=O)C(=O)Nc1ccc2c(c1)OCO2	nt	-16%	-5%[59 µM]	12%[57 µM]	-2%
O=C(O)c1ccccc1C(=O)Nc1ccc(Oc2ccccc2)cc1	1%	-25%	nt	6%	-15%

Assay outcomes as filed in PubChem BioAssay.
